PubChem BioAssay (EPA / NIEHS)
The source made the active and inactive calls. Rule for the calls: active = hit-call score of the fitted dose curve at least 0.9, where 1 is the maximum; inactive = score below 0.9.

Key:
[1] = molecular target: Bile acid receptor (Homo sapiens) (UniProt Q96RI1); test: ATG_IR1_CIS: Attagene CIS-FACTORIAL HepG2 Assay for human Nuclear Receptor Subfamily 1 Group H Member 4 (NR1H4), IR1 submotif (AID 2282946); conditions: IR1 reporter transcription, actives raise or lower the signal
Procedure, shortened: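 Fluorescence of capillary-separated, HpaI-digested RT-PCR reporter products gave IR1-element mRNA induction in HepG2 cells 24 h after dosing. Endogenous transcription factors drove the cis-regulated reporters; activity was fitted bidirectionally against DMSO.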

[2] = ATG_GRE_CIS: Attagene CIS-FACTORIAL HepG2 Assay for human Glucocorticoid Response Elements (GRE) (AID 2282947); conditions: HepG2 GRE cis-reporter, Attagene multiplex mRNA; actives raise or lower the signal
Procedure, shortened: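 Fluorescence intensity of reporter-specific cDNA fragments, separated by capillary electrophoresis, provides the signal. Constructs carry cis-regulating promoters in transiently transfected HepG2 liver cells; 24 h incubation; fitting is bidirectional against DMSO.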

[3] = ATG_ISRE_CIS: Attagene CIS-FACTORIAL HepG2 Assay for human Interferon Regulatory Factor 1 (IRF1) binding to an Interferon-Stimulated Response Element (ISRE) (AID 2282948); conditions: HepG2 ISRE cis-reporter (Attagene), mRNA transcription readout; actives raise or lower the signal
Procedure, shortened: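 Endogenous transcription factor activity read as reporter transcript abundance via RT-PCR and capillary electrophoresis. HepG2 cells transiently transfected, 24 h chemical exposure. Gain or loss fitted against DMSO baseline.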

[4] = ATG_M_32_CIS: Attagene CIS-FACTORIAL HepG2 Assay for M32 Transcription Factor (Internal Marker) (AID 2282949); conditions: HepG2 Attagene cis-factorial M32 reporter, mRNA; actives raise or lower the signal;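 note: background control marker of the multiplexed CIS panel rather than a real target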
Procedure, shortened: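 HepG2 transfectants (cis-regulated reporter transcription units) dosed 24 h. Reporter mRNA by RT-PCR plus CE, analysed as gain or loss relative to DMSO.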

[5] = ATG_M_06_CIS: Attagene CIS-FACTORIAL HepG2 Assay for M06 Transcription Factor (Internal Marker) (AID 2282950); conditions: HepG2 Attagene CIS-FACTORIAL M06 internal marker reporter; actives raise or lower the signal
Procedure, shortened: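 HepG2 liver cells, 24 h exposure. Reporter transcripts from transfected cis-element constructs quantified by RT-PCR/capillary electrophoresis fluorescence. Bidirectional curve fit against DMSO.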

[6] = molecular target: Hypoxia-inducible factor 1-alpha (Homo sapiens) (UniProt Q16665); test: ATG_HIF1a_CIS: Attagene CIS-FACTORIAL HepG2 Assay for human Hypoxia Inducible Factor 1 (HIF1A) (AID 2282951); conditions: HepG2 Attagene cis-factorial HIF1a reporter transcription; actives raise or lower the signal
Procedure, shortened: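 After 24 h chemical exposure of reporter-transfected HepG2 cells, reporter cDNA was PCR-amplified, labelled by 6-FAM primer extension (2 min 95 C, 20 s 68 C, 10 min 72 C), HpaI-cut (2 h, 37 C) and analysed by CE.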

[7] = molecular target: Hepatocyte nuclear factor 6 (Homo sapiens) (UniProt Q9UBC0); test: ATG_HNF6_CIS: Attagene CIS-FACTORIAL HepG2 Assay for human Hepatocyte Nuclear Factor 6 (HNF6) (AID 2282952); conditions: HepG2 Attagene cis-factorial HNF6 reporter transcription; actives raise or lower the signal
Procedure, shortened: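 First, HepG2 cells were transfected with the multiplexed cis reporter library and dosed with chemical for 24 h. Next, RNA was reverse-transcribed, PCR-amplified and fluorescently labelled. Finally, HpaI-digested fragments were read by capillary electrophoresis.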

[8] = molecular target: Heat shock factor protein 1 (Homo sapiens) (UniProt Q00613); test: ATG_HSE_CIS: Attagene CIS-FACTORIAL HepG2 Assay for human Heat Shock Transcription Factor 1 (HSE) (AID 2282953); conditions: HepG2 HSE cis-reporter, Attagene RNA transcription; actives raise or lower the signal
Procedure, shortened: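 Endogenous transcription factor activity captured via cis-promoter reporter units transfected into HepG2; treatment lasted 24 h. Fluorescence intensity of reporter fragments analysed with bidirectional curve fitting, DMSO baseline.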

[9] = ATG_MRE_CIS: Attagene CIS-FACTORIAL HepG2 Assay for human Metal Responsive Element (MRE) (AID 2282954); conditions: HepG2 MRE cis-reporter transcription, Attagene multiplex; actives raise or lower the signal
Procedure, shortened: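 Measured here is mRNA induction from an MRE cis-element reporter in HepG2 after 24 h, quantified by fluorescence of labelled RT-PCR products on capillary electrophoresis; gain- and loss-of-signal fits use DMSO as baseline.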

[10] = ATG_PBREM_CIS: Attagene CIS-FACTORIAL HepG2 Assay for human Phenobarbital-responsive Enhancer Module (PBREM) (AID 2282955); conditions: HepG2 PBREM cis-reporter, Attagene multiplexed transcription; actives raise or lower the signal
Procedure, shortened: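 Measures endogenous factor action on a phenobarbital-responsive enhancer module. HepG2 transiently carrying cis reporters, 24 h treatment, mRNA read-out by RT-PCR plus capillary electrophoresis.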

Measured: AC50

Chain of Hepatocyte nuclear factor 6 (Homo sapiens) (Q9UBC0 whole entry, looked up, the tested form may be a part): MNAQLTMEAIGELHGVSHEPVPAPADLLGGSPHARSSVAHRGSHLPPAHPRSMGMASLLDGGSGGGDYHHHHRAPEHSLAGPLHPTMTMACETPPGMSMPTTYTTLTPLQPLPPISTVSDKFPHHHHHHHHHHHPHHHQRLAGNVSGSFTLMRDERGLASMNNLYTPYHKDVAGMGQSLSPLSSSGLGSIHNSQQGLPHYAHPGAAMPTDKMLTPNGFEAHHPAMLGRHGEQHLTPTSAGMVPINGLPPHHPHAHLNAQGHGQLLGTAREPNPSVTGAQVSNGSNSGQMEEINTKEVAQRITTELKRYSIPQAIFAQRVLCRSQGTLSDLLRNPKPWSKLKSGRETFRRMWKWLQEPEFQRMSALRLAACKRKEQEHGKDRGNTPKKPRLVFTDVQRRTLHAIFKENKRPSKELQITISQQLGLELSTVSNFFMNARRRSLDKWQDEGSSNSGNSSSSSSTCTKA
Chain of Bile acid receptor (Homo sapiens) (Q96RI1 whole entry, looked up): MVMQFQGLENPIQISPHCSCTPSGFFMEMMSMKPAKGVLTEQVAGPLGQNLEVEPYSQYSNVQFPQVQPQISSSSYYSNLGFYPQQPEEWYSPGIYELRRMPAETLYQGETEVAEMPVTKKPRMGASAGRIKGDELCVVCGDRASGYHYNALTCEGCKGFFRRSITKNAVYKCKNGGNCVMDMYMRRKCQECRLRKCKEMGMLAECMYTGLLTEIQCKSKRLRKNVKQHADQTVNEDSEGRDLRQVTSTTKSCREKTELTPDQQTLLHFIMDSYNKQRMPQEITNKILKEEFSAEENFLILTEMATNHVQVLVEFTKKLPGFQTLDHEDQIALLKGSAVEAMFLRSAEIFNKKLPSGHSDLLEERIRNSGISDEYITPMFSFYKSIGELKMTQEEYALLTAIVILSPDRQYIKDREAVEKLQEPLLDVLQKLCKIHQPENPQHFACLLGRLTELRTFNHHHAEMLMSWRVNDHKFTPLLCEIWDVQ
Chain of Heat shock factor protein 1 (Homo sapiens) (Q00613 whole entry, looked up, the tested form may be a part): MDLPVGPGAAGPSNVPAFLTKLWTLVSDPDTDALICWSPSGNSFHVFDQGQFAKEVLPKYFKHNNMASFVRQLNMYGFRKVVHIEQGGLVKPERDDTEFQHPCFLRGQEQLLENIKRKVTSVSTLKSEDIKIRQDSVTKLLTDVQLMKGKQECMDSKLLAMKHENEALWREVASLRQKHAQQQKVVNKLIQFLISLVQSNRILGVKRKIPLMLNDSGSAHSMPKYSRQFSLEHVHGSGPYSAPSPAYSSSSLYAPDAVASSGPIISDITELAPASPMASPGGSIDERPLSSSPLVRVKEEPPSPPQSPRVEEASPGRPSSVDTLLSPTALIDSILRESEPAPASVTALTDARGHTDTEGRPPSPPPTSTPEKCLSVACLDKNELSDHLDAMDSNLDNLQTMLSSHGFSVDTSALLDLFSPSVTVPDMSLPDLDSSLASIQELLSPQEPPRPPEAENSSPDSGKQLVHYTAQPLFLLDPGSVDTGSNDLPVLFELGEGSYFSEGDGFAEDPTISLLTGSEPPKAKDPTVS
Chain of Hypoxia-inducible factor 1-alpha (Homo sapiens) (Q16665 whole entry, looked up): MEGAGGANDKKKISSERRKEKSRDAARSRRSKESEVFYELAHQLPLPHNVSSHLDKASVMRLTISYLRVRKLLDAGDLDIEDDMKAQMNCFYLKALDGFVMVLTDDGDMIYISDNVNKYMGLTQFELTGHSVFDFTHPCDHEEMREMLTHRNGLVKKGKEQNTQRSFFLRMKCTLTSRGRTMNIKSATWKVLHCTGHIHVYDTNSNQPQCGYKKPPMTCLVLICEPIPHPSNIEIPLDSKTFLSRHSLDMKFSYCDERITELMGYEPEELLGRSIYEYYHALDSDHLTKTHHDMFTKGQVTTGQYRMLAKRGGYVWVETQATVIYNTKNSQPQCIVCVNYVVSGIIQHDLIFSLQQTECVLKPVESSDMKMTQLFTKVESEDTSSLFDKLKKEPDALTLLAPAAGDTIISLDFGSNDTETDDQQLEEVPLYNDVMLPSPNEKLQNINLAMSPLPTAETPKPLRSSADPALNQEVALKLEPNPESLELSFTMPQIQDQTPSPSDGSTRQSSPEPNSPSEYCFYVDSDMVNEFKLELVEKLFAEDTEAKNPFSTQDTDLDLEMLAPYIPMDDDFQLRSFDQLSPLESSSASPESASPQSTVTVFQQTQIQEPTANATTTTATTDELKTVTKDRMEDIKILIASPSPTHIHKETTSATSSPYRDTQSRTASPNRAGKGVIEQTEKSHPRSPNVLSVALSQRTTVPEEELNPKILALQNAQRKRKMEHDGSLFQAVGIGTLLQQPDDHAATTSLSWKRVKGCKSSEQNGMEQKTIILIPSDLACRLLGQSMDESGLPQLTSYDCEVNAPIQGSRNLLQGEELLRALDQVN

CC(=O)O[C@H]1C[C@@H]2CC[C@@]1(C)C2(C)C
inactive: [1] | [2] | [3] | [4] | [5] | [6] | [7] | [8] | [9]

C=CC(C)(O)CCC=C(C)C (stereo unspecified)
inactive: [1] | [2] | [3] | [4] | [5] | [6] | [7] | [8] | [9]

CCCCC(CC)COC(=O)c1ccc(O)cc1 (stereo unspecified)
inactive: [1] | [2] | [3] | [4] | [5] | [6] | [7] | [8] | [9]

CCNCCO
inactive: [1] | [2] | [3] | [4] | [5] | [6] | [7] | [8] | [9]

CCCC(C)C(O)CC (stereo unspecified)
inactive: [1] | [2] | [3] | [4] | [5] | [6] | [7] | [8] | [9]

Cc1ccc(N)c(S(=O)(=O)O)c1
inactive: [1] | [2] | [3] | [4] | [5] | [6] | [7] | [8] | [9]

Cc1ncc[nH]1
inactive: [1] | [2] | [3] | [4] | [5] | [6] | [7] | [8] | [9]

C=C(C)C(=O)OCC(CC)(COC(=O)C(=C)C)COC(=O)C(=C)C
inactive: [1] | [2] | [3] | [4] | [5] | [6] | [7] | [8] | [9] | [10]

Cc1c(Cl)cccc1[N+](=O)[O-]
inactive: [1] | [2] | [3] | [4] | [5] | [6] | [7] | [8] | [9]

CCCCCCC(O)CCCCCCCCCCC(=O)O (stereo unspecified)
inactive: [1] | [2] | [3] | [4] | [5] | [6] | [7] | [8] | [9]

C=COCCOCCOC=C
inactive: [1] | [2] | [3] | [4] | [5] | [6] | [7] | [8] | [9] | [10]

Nc1ccc(Cl)c([N+](=O)[O-])c1
inactive: [1] | [2] | [3] | [4] | [5] | [6] | [7] | [8] | [9]

Nc1ccc(N)c2c1C(=O)c1ccccc1C2=O
inactive: [1] | [2] | [3] | [4] | [5] | [6] | [7] | [8] | [9] | [10]

COc1cc(C(C)C)ccc1C
inactive: [1] | [2] | [3] | [4] | [5] | [6] | [7] | [8] | [9]

O=C(Nc1ccc([N+](=O)[O-])cc1)Nc1ccc([N+](=O)[O-])cc1 (tested in a mixture with another compound)
inactive: [1] | [2] | [3] | [4] | [5] | [6] | [7] | [8] | [9]

CCCCCCC(C)(C)S
inactive: [1] | [2] | [3] | [4] | [5] | [6] | [7] | [8] | [9] | [10]

CC(=O)c1c(C)c([N+](=O)[O-])c(C(C)(C)C)c([N+](=O)[O-])c1C
active: [9] 11.5 µM
inactive: [1] | [2] | [3] | [4] | [5] | [6] | [7] | [8] | [10]

CCCCCCCCCCCCCCN(CCO)CCO
inactive: [1] | [2] | [3] | [4] | [5] | [6] | [7] | [8] | [9] | [10]

O=P(O)(O)O
inactive: [1] | [2] | [3] | [4] | [5] | [6] | [7] | [8] | [9]

OCC#CCO
inactive: [1] | [2] | [3] | [4] | [5] | [6] | [7] | [8] | [9]

NC(=S)NNC(N)=S
inactive: [1] | [2] | [3] | [4] | [5] | [6] | [7] | [8] | [9]

CCCCCCOCCOCCO
inactive: [1] | [2] | [3] | [4] | [5] | [6] | [7] | [8] | [9]

C/C=C(\C)C(=O)OCCc1ccccc1
inactive: [1] | [2] | [3] | [4] | [5] | [6] | [7] | [8] | [9] | [10]

CS(C)=O
inactive: [1] | [2] | [3] | [4] | [5] | [6] | [7] | [8] | [9]

CC1C2CC(CC2C2CCCC(O)C2)C1(C)C (stereo unspecified)
inactive: [1] | [2] | [3] | [4] | [5] | [6] | [7] | [8] | [9]

CC(=O)Nc1ccc(C(=O)CCl)cc1
inactive: [2] | [4] | [5] | [6] | [7] | [8]
active: [1] 33.4 µM | [3] 6.86 µM | [9] 16.1 µM
